SW480 rerep = A quantitative high throughput screen for small molecules that induce DNA re-replication in SW480 colon adenocarcinoma cells; SW480 DNA re-replication, Hoechst DNA content imaging, 48 h; Potency, µM (top dose mostly 46.1 µM), usual class: activators; 340,000 tested, 1.8% active; further: nearly all actives have a fitted effect of over 55% in size
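Readout is total intensity of Hoechst-stained nuclei, excited at 405 nm and collected at 500-530 nm. Compound treatment lasted 48 hr at 37 C in 5% CO2 before staining.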
HT1080 IDH1KD tx = qHTS for induction of synthetic lethality in tumor cells producing 2HG: qHTS for the HT-1080-IDH1KD cell line; HT-1080 IDH1 knockdown viability, ATP luminescence, 48 h; Potency, µM (highest dose often 46.1 µM), most hits filed as cytotoxic; 360,000 tested, 2% active; AID 686971, 2013
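After a 2 h attachment period, IDH1KD HT-1080 cells took pin-transferred compound for 48 h at 37 °C; ATP-based luminescence after 10 min room-temperature reagent incubation reported viability.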
HT1080NT lethal = qHTS for induction of synthetic lethality in tumor cells producing 2HG: qHTS for the HT-1080-NT fibrosarcoma cell line; HT-1080-NT fibrosarcoma viability, CellTiter-Glo ATP luminescence, 48 h; AID 686970, 2013; Potency, µM (highest dose often 46.1 µM), hits mostly cytotoxic; 360,000 tested, 1.6% active;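 further: NT is the 2HG producing partner of a matched IDH1 knockdown line; nearly all actives have a fitted effect of over 55% in size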
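A 48-hour cytotoxicity screen used HT-1080-NT cells plated 2 hours before compound delivery. ATP-based CellTiter-Glo luminescence measured viability, normalized to DMSO and no-cell controls.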
MCF10A rereplic = A quantitative high throughput screen for small molecules that induce DNA re-replication in MCF 10a normal breast cells. MCF 10A DNA re-replication, Hoechst nuclear intensity, 48 h. Potency, µM (doses to about 46.1 µM), actives largely listed as activators. 350,000 tested, 2.9% active. AID 624296, 2012; further: nearly all actives have a fitted effect of over 50% in size
KB-V1 MDR tox = qHTS assay for MDR1-selective chemotherapeutics: Primary screen using the drug-selected MDR subline cells KB-V1 | KB-V1 MDR cells viability, CellTiter-Glo, 72 h | Potency, µM (titrated, usually from 46.1 µM), actives largely listed as cytotoxic | 400,000 tested, 3.4% active | AID 1347076, 2019; further: nearly all actives have a fitted effect of over 60% in size
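KB-V1, DMEM (no phenol red) + 10% FBS; cpd pin-transferred, titration series; 72 h, 37 degrees C; CellTiter-Glo, luminescence. Data normalized, curve-fit.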
KB-3-1 tox = qHTS assay for MDR1-selective chemotherapeutics: Primary screen using the parental adenocarcinoma cell KB-3-1; 400,000 tested, 1.4% active; Potency, µM (highest dose often 46.1 µM), most hits filed as cytotoxic; KB-3-1 viability, CellTiter-Glo ATP luminescence, 72 h; AID 1347075, 2019; further: nearly all actives have a fitted effect of over 60% in size
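Multi-concentration cytotoxicity screen in KB-3-1 cells grown in DMEM lacking phenol red with 10% FBS. After 72 h at 37 °C with compound, ATP-dependent luminescence was recorded.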
Large screens that a line does not name were inactive. An excerpt weighted towards active compounds, which were near 7.9% of everything screened. The call rests on the fitted dose curve; in most records, active means well fitted curve in the direction sought with a large enough effect; inconclusive means small, poorly fitted or top-dose-only effect, or another doubt; inactive means no such curve, though single readings can be large; an effect the other way counts as inactive or inconclusive.

COCCNCCCOc1ccc(C(C)(C)c2ccccc2)cc1	MCF10A rereplic 21µM, KB-V1 MDR tox inconclusive
COc1ccc(-c2nc3c4ccccc4ccn3c2CN2CCCCC2)cc1OC	none
CC(Sc1n[nH]c(=O)n1Cc1ccccc1)C(=O)NC1CCCCC1C (centres undefined)	KB-V1 MDR tox inconclusive
CC(C)n1c(SCC(=O)NCc2ccco2)nc2c1c(=O)n(C)c(=O)n2C	MCF10A rereplic 16µM
CCCCn1c(NC(=O)c2ccccc2Cl)c(C#N)c2nc3ccccc3nc21	SW480 rerep 16µM, HT1080 IDH1KD tx 9.2µM, HT1080NT lethal 5.8µM, MCF10A rereplic 2.6µM, KB-V1 MDR tox inconclusive, KB-3-1 tox inconclusive
Cc1cccc(-n2c(C)cc(/C=C3\C(=N)N4N=C(CC(C)C)SC4=NC3=O)c2C)c1	none
CCOc1ccc(/C=C/C(=O)c2ccccc2)cc1	none
CC(C)(C)c1ccc(/C=C(\C#N)C(=O)Nc2ccccn2)cc1	none
CCOC(=O)C1CCN(Cc2ccc(OC)c(C)c2OC)CC1	KB-V1 MDR tox inconclusive
CC(C)(C)c1ccc(/C=C2/SC(N3CCCC3)=NC2=O)cc1	HT1080 IDH1KD tx 18.4µM, HT1080NT lethal 16.4µM, KB-V1 MDR tox inconclusive
CNS(=O)(=O)c1cn(CC(=O)NCc2ccccc2OC)cc1S(=O)(=O)NC	none
N#CC(=Cc1ccncc1)c1ccccc1	KB-V1 MDR tox 13µM, KB-3-1 tox inconclusive
CC(C)c1ccc(/C=c2\sc3n(c2=O)C(N)=C(C#N)C(c2ccc(C(C)C)cc2)C=3C(N)=O)cc1 (centres undefined)	SW480 rerep inconclusive, MCF10A rereplic 1.3µM, KB-3-1 tox inconclusive
CC(C)C(CCNC(=O)CC(Cc1ccccc1)c1ccco1)c1ccco1 (centres undefined)	MCF10A rereplic inconclusive, KB-V1 MDR tox inconclusive
COc1ccc(N2CCN(CCS(=O)(=O)c3cc(Cl)ccc3Cl)CC2)cc1	SW480 rerep 7.3µM, MCF10A rereplic 5.8µM
CN(C)C(CNC(=O)c1ccc(NS(=O)(=O)c2ccc(F)cc2)cc1)c1ccco1 (centres undefined)	SW480 rerep inconclusive
CCCNC(=O)c1ccccc1N1CCN(CCCCN2C(=O)C3CCCCN3C2=O)CC1 (centres undefined)	none
COc1ccc(CN(C)C(=O)c2ccc(NC(=O)CC3SC(N4CCCCC4)=NC3=O)cc2)c(OC)c1 (centres undefined)	KB-V1 MDR tox inconclusive
CCCC1S/C(=N/N=C/c2ccc(C)cc2)N(Cc2ccc(OC)cc2)C1=O (centres undefined)	KB-V1 MDR tox 13µM, KB-3-1 tox inconclusive
Cc1ccn2c(Nc3ccc4c(c3)OCO4)c(-c3ccco3)nc2c1	none (no result: SW480 rerep, HT1080 IDH1KD tx, HT1080NT lethal, MCF10A rereplic)
COc1ccc(OC)c(-c2nnc3n2N=C(c2ccc(OC)c(OCC4CC4)c2)CS3)c1	SW480 rerep 2.3µM, MCF10A rereplic inconclusive, KB-V1 MDR tox 4.6µM, KB-3-1 tox 0.92µM (no result: HT1080 IDH1KD tx, HT1080NT lethal)
O=S(=O)(c1ccc2c(c1)OCCO2)N1CCC(O)(c2ccc(Cl)cc2)CC1	none
CCN1CCN(C(=S)Nc2cccc(C(F)(F)F)c2)CC1	KB-V1 MDR tox inconclusive
CCCCCCCCCn1c2c(c(=N)c3c1CCC3)CCCC2	SW480 rerep inconclusive, HT1080 IDH1KD tx 4.61µM, HT1080NT lethal 7.31µM, MCF10A rereplic inconclusive, KB-3-1 tox inconclusive
C=CCn1c(C)cc(C(=O)CN2NS(=O)(=O)c3ccccc3C2=O)c1C	SW480 rerep inconclusive, HT1080 IDH1KD tx 18µM, HT1080NT lethal 16µM, MCF10A rereplic inconclusive, KB-V1 MDR tox inconclusive, KB-3-1 tox inconclusive
O=C(C1CCN(Cc2ccccc2)CC1)N1CCN(C/C=C/c2ccccc2)CC1	none
COc1ccccc1N(C)S(=O)(=O)c1ccc(C(=O)N2CCCC(C(F)(F)F)C2)cc1 (centres undefined)	SW480 rerep 4.6µM
CC(=O)C1=C(O)C(=O)N(c2ccccn2)C1c1ccccc1[N+](=O)[O-] (centres undefined)	SW480 rerep 20.6µM, MCF10A rereplic inconclusive
COc1cc([N+](=O)[O-])cc(/C=N/NC(=O)Cn2nccc2C)c1O	SW480 rerep 16µM, HT1080 IDH1KD tx inconclusive, HT1080NT lethal inconclusive, MCF10A rereplic 18µM, KB-V1 MDR tox inconclusive, KB-3-1 tox inconclusive
O=C1CSC(=S)N1Cc1cccnc1	HT1080 IDH1KD tx inconclusive, HT1080NT lethal inconclusive, MCF10A rereplic 3.26µM, KB-V1 MDR tox 2.91µM, KB-3-1 tox 4.61µM
Fc1cccc(-c2cc3nc4c(c(N5CCOCC5)n3n2)CCCC4)c1	KB-V1 MDR tox 26µM
COc1cc(Cl)cc(/C=N\NC(=O)c2ccc3c(c2)OCO3)c1O	HT1080 IDH1KD tx 9.2µM, HT1080NT lethal 9.2µM, KB-V1 MDR tox inconclusive (no result: SW480 rerep, MCF10A rereplic)
FC(F)(F)c1cccc(-c2nc(-c3ccncc3)no2)c1	none
O=C(CN1CCCc2ccccc21)N/N=C/c1ccccc1O	SW480 rerep inconclusive, HT1080 IDH1KD tx inconclusive, KB-V1 MDR tox 13µM, KB-3-1 tox inconclusive
CCN(C(=O)c1cc(S(=O)(=O)N2CCOCC2)cn1C)c1cccc(C)c1	none
Cc1cccc(-n2ncc3c(Nc4c(C)n(C)n(-c5ccccc5)c4=O)ncnc32)c1	KB-V1 MDR tox 21µM
Cc1csc(=O)n1CC(=O)OCC(=O)c1c(N)n(C)c(=O)n(C)c1=O	KB-V1 MDR tox inconclusive
O=C(Nc1nc(-c2ccccn2)cs1)c1ccc(Br)s1	SW480 rerep 2.1µM, HT1080 IDH1KD tx 1.4µM, HT1080NT lethal 2µM, MCF10A rereplic 26µM, KB-V1 MDR tox 1.3µM
Cc1ccccc1OCCn1cc(C=O)c2ccccc21	HT1080 IDH1KD tx inconclusive, MCF10A rereplic inconclusive, KB-V1 MDR tox 16µM, KB-3-1 tox inconclusive
CC(=O)c1ccc(N2CCN(C(=O)c3ccc(Cn4c(=O)[nH]c5ccccc5c4=O)cc3)CC2)cc1	none (no result: SW480 rerep, HT1080 IDH1KD tx, HT1080NT lethal, MCF10A rereplic)
COc1cc2c(cc1OC)CN(CC(=O)Nc1ccc(S(=O)(=O)N(C)C)cc1)CC2	KB-V1 MDR tox inconclusive
Cc1ccc2nc(-c3ccc(NC(=O)C(C)Sc4nncs4)cc3)sc2c1 (centres undefined)	SW480 rerep inconclusive, HT1080NT lethal inconclusive, MCF10A rereplic inconclusive, KB-V1 MDR tox 11.6µM
COc1ccc(S(=O)(=O)N2CCN(C(=O)NC3CCCCC3)CC2)cc1OC	KB-V1 MDR tox 16µM
COc1ccc(OC)c(NC(=O)CC2(CC(=O)O)CCCC2)c1	none
O=C(NC1CC1)c1cc2c(F)cccc2s1	KB-V1 MDR tox inconclusive
